Drawing on paper PMC7862700, “An all-to-all approach to the identification of sequence-specific readers for epigenetic DNA modifications on cytosine”, this text covers binding signal for 1 sequence.

Assay in all cases: DAPPL (digital affinity profiling via proximity ligation, sequencing); 10 mM Tris-HCl pH 7.5, 50 mM NaCl, 1 mM DTT, 4% glycerol, room temperature, 30 min; GST-TFs on glutathione beads, 16-mer random dsDNA library, 0.1% formaldehyde crosslink after washing; high values mean tight binding
The target of assay [1] is T1, FEV (Homo sapiens, UniProt Q99581 1-238).
T1 sequence: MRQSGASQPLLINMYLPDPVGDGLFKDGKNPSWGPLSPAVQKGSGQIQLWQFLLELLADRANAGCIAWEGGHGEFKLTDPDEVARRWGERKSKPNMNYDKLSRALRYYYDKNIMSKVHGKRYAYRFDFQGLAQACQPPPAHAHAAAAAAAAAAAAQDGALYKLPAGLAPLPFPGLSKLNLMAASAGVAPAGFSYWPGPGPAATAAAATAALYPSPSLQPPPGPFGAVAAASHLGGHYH
To be noted: protein: recombinant; tags: N-terminal GST; dsDNA, one strand shown. In outline:
(§1)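 Pools of DNA-barcoded human transcription factors, expressed in yeast as GST fusions on glutathione beads and combined with a tag-only sample, were incubated with 200 nmole of a 16-mer random double-stranded DNA library. Incubation took 30 min at room temperature in Tris/NaCl/DTT/glycerol buffer and was followed by washing, 0.1% formaldehyde crosslinking, proximity ligation (BsaI/T4 ligase, 1 h, 37 °C), PCR amplification and sequencing on an Illumina NextSeq500. Binding signal is the ratio of a hexamer's read frequency for a factor to its frequency for the tag-only sample.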

Assay [2] has as its target ETV5 (Homo sapiens, UniProt P41161 1-510). The note with it: protein: recombinant; tags: N-terminal GST; dsDNA, one strand shown. In outline:
as §1

The target in assay [3] is HSF1 (Homo sapiens, UniProt Q00613 1-529). To be noted: protein: recombinant; tags: N-terminal GST; chain copies: 3; dsDNA, one strand shown. Put shortly:
as §1

Assay [4] concerns the target T2, SPIC (Homo sapiens, UniProt Q8N5J4 1-248).
T2 sequence: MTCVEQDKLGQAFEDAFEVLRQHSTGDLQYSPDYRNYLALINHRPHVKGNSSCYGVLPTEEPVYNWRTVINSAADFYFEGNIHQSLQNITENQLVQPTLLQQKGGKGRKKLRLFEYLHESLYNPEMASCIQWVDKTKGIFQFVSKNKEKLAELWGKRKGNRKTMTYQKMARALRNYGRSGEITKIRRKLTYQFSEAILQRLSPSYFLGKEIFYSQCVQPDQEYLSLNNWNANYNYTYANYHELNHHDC
To be noted: protein: recombinant; tags: N-terminal GST; dsDNA, one strand shown. In outline:
as §1

The target in assay [5] is ELF4 (Homo sapiens, UniProt Q99607 1-663). The note with it: protein: recombinant; tags: N-terminal GST; dsDNA, one strand shown. In outline: as §1
Sequence of ELF4 (Q99607 whole entry): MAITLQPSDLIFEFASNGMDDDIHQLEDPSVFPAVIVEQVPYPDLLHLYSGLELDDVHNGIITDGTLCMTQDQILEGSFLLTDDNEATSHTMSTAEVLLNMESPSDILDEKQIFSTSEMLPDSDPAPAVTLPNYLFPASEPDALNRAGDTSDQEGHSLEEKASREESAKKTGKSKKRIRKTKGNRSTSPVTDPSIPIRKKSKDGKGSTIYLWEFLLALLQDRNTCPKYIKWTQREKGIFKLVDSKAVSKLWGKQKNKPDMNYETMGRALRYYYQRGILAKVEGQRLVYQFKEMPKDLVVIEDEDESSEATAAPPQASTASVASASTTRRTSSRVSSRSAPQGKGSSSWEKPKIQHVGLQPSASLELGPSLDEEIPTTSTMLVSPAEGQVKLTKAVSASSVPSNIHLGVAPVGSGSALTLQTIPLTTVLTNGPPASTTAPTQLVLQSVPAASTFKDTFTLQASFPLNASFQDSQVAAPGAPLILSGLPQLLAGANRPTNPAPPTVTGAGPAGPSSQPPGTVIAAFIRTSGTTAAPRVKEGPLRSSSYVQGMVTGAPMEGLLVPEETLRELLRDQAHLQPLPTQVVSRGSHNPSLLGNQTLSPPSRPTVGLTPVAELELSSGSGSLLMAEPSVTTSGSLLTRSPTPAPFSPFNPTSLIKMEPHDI
In assay [6] the target is T3, ELK4 (Homo sapiens, UniProt P28324-2 1-405).
T3 sequence: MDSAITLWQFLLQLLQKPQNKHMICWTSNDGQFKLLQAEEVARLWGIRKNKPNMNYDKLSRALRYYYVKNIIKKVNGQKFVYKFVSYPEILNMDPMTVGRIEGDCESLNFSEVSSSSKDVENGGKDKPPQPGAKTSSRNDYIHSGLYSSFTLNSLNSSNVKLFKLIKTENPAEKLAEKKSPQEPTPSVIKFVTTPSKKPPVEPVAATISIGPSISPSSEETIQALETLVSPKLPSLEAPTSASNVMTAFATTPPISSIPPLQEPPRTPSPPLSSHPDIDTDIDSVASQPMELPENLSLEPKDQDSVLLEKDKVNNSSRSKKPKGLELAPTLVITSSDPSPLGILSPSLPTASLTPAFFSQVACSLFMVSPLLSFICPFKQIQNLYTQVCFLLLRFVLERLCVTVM
To be noted: protein: recombinant; tags: N-terminal GST; dsDNA, one strand shown. Put shortly:
as §1

The target in assay [7] is T4, ETV2 (Homo sapiens, UniProt O00321 1-342).
T4 sequence: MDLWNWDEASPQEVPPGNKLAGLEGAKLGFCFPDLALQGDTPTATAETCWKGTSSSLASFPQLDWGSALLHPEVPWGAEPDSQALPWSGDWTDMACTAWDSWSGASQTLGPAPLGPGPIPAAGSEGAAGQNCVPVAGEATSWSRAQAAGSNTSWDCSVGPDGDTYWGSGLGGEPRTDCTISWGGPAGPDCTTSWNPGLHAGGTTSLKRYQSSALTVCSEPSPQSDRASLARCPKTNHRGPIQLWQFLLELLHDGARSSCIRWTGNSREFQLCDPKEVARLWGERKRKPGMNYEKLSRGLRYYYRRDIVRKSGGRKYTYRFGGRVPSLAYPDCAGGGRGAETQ
To be noted: protein: recombinant; tags: N-terminal GST; dsDNA, one strand shown. In outline:
as §1

Assay [8] has as its target T5, ELF3 (Homo sapiens, UniProt P78545 1-371).
T5 sequence: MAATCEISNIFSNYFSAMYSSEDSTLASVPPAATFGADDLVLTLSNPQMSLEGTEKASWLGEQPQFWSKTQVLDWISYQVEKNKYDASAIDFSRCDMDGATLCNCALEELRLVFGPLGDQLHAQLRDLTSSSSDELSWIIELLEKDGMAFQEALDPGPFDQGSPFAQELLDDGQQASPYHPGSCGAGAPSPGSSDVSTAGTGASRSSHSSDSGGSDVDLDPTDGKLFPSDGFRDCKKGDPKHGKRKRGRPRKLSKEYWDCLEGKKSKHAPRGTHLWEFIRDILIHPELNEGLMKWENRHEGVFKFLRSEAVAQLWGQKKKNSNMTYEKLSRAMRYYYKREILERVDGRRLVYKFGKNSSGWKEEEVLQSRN
To be noted: protein: recombinant; tags: N-terminal GST; dsDNA, one strand shown. In outline:
as §1

Assay [9] has as its target CRX (Homo sapiens, UniProt O43186 1-299). The note with it: protein: recombinant; tags: N-terminal GST; dsDNA, one strand shown. Put shortly:
as §1

Assay [10] has as its target ETV1 (Homo sapiens, UniProt P50549 1-477). The note with it: protein: recombinant; tags: N-terminal GST; dsDNA, one strand shown. Put shortly:
as §1

The target in assay [11] is T6, ERF (Homo sapiens, UniProt P50548 1-548).
T6 sequence: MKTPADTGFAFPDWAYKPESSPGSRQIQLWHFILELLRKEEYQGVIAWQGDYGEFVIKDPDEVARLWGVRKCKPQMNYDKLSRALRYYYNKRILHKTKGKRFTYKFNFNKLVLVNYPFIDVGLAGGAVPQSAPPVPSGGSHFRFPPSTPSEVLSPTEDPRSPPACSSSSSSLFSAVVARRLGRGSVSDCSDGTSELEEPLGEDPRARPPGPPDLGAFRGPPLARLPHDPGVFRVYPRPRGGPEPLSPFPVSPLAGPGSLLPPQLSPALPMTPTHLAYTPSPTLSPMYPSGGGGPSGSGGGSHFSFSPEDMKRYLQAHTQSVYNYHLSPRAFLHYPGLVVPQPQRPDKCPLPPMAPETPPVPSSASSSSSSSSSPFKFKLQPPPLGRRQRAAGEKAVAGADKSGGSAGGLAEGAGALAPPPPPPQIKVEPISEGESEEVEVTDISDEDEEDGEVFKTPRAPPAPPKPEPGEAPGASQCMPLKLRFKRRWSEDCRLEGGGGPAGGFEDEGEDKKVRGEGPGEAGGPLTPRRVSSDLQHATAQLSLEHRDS
To be noted: protein: recombinant; tags: N-terminal GST; dsDNA, one strand shown. Put shortly: as §1

Assay [12] has as its target T7, ETV3L (Homo sapiens, UniProt Q6ZN32 1-361).
T7 sequence: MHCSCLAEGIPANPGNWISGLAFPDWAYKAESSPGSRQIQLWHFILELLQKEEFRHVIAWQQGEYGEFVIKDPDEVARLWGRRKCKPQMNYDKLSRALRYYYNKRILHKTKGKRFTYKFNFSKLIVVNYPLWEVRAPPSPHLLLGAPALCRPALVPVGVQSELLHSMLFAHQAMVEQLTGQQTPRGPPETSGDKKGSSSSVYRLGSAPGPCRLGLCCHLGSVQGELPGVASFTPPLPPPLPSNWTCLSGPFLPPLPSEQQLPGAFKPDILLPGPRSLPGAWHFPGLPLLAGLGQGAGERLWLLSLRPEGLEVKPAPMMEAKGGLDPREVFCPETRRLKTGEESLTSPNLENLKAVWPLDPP
To be noted: protein: recombinant; tags: N-terminal GST; dsDNA, one strand shown. Put shortly: as §1

Assay [13] has as its target T8, ETS2 (Homo sapiens, UniProt P15036 1-469).
T8 sequence: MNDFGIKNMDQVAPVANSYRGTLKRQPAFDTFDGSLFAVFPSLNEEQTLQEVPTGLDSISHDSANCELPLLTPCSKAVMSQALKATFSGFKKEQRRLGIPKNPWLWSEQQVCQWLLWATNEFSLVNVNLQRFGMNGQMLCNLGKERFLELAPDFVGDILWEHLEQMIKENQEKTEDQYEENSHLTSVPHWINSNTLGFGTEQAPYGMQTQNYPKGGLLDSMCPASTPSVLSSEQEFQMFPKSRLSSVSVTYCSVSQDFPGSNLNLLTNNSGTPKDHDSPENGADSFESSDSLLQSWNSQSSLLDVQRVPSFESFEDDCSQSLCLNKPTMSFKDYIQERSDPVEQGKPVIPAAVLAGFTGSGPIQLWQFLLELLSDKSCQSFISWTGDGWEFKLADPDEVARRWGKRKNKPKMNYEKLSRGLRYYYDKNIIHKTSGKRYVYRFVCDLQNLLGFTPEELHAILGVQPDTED
The note with it: protein: recombinant; tags: N-terminal GST; dsDNA, one strand shown. In outline: as §1

The target of assay [14] is T9, SPDEF (Homo sapiens, UniProt O95238 1-335).
T9 sequence: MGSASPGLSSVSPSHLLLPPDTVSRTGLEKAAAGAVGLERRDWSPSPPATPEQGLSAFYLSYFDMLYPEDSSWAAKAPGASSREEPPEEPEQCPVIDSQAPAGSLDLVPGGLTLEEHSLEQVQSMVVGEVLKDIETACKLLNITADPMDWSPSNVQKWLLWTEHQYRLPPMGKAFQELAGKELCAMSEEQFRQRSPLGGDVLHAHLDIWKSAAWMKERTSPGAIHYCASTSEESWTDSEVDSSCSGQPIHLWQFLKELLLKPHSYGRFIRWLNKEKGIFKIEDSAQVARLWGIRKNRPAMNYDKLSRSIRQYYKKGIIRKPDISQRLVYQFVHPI
To be noted: protein: recombinant; tags: N-terminal GST; dsDNA, one strand shown. In outline: as §1

Assay [15] has as its target T10, ETV7 (Homo sapiens, UniProt Q9Y603 1-341).
T10 sequence: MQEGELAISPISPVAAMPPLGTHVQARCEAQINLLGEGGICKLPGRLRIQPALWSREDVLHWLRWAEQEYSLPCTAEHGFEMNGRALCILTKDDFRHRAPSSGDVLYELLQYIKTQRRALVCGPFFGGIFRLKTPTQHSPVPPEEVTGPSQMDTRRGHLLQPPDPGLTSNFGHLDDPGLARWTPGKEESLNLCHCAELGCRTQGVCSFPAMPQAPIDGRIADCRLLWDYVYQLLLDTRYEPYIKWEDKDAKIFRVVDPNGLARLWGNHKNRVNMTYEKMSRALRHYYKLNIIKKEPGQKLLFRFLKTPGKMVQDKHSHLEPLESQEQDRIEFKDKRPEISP
The note with it: protein: recombinant; tags: N-terminal GST; dsDNA, one strand shown. In outline: as §1

Assay [16] has as its target T11, ELF5 (Homo sapiens, UniProt Q9UKW6-2 1-255).
T11 sequence: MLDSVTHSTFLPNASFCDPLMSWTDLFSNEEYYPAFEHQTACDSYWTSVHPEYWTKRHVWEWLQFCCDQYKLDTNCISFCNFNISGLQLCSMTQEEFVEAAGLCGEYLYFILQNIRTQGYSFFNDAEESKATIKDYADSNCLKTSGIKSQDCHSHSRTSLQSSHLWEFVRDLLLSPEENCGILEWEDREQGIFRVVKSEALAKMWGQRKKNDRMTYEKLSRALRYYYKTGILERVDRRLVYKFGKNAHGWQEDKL
The note with it: protein: recombinant; tags: N-terminal GST; dsDNA, one strand shown. In outline: as §1

In assay [17] the target is T12, ETV3 (Homo sapiens, UniProt P41162-2 1-143).
T12 sequence: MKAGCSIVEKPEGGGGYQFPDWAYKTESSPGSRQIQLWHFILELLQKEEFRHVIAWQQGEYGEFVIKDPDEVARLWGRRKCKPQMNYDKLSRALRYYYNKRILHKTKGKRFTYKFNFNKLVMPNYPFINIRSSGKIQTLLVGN
The note with it: protein: recombinant; tags: N-terminal GST; dsDNA, one strand shown. Put shortly:
as §1

Assay [18] addresses ETV6 (Homo sapiens, UniProt P41212 1-452). To be noted: protein: recombinant; tags: N-terminal GST; dsDNA, one strand shown. In outline: as §1

Sequence of ETV1 (P50549 whole entry): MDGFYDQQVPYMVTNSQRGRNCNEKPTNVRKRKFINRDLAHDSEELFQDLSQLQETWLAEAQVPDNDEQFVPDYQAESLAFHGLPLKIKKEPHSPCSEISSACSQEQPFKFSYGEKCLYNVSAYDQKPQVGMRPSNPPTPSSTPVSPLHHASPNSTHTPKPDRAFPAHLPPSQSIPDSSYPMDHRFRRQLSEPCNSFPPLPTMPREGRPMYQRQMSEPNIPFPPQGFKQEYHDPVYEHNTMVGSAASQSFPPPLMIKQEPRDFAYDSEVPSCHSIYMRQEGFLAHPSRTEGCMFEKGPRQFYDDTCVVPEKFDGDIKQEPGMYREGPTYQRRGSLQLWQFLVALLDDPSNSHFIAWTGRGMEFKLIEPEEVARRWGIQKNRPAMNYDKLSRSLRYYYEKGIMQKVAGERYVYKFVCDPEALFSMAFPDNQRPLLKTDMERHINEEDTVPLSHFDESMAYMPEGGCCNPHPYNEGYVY
Sequence of HSF1 (Q00613 whole entry): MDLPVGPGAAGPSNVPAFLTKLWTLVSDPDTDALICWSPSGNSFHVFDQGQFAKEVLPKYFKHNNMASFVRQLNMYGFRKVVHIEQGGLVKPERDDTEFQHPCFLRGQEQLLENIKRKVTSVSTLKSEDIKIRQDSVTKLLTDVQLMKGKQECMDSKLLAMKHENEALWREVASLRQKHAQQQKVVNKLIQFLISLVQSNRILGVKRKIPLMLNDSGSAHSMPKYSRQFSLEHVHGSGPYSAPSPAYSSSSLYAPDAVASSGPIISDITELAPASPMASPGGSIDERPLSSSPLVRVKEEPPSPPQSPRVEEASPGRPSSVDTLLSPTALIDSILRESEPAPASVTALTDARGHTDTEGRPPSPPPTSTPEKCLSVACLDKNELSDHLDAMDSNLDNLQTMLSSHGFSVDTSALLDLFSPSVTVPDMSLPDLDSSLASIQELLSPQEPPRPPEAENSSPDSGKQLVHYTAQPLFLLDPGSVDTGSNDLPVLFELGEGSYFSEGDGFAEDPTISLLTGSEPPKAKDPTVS
Sequence of CRX (O43186 whole entry): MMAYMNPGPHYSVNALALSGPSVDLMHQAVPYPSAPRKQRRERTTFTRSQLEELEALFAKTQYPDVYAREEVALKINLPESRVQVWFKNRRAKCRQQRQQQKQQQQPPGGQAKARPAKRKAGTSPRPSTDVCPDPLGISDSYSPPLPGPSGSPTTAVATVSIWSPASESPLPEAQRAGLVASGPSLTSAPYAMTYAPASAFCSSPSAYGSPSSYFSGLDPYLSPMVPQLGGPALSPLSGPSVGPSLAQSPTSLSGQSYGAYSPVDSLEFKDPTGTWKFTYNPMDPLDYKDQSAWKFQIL
Sequence of ETV6 (P41212 whole entry): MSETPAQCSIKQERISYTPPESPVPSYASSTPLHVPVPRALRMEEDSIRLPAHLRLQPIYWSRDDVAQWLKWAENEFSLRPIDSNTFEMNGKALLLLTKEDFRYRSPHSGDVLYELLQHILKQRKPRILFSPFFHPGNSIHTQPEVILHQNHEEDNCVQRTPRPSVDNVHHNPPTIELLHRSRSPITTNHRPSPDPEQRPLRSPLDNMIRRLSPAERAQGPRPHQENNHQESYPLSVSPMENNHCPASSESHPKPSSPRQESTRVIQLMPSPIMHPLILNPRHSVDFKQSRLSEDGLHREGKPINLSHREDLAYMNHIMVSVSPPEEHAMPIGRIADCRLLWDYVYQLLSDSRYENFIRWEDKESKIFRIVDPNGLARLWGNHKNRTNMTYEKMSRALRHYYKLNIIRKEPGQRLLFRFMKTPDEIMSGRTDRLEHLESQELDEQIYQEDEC
Sequence of ETV5 (P41161 whole entry): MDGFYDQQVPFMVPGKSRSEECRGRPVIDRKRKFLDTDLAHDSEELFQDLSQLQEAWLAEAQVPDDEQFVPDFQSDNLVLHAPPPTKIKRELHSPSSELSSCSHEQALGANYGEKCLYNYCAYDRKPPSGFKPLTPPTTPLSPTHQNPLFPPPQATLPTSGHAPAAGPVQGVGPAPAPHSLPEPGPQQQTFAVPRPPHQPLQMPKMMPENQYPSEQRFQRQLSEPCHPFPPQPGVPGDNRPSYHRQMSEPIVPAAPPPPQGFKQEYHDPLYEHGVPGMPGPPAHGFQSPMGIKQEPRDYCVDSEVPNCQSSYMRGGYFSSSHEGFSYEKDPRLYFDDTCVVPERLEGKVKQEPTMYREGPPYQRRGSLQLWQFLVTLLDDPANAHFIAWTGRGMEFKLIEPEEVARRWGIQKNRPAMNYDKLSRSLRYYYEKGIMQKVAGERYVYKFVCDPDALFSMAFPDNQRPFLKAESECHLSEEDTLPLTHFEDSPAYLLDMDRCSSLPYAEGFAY

As for CCCGCC, the binding signal in assay [1] is 1.5 fold enrichment (6-mer frequency, TF over GST control); in assay [2] it was 1.31 fold enrichment (6-mer frequency, TF over GST control); in assay [3], 1.17 fold enrichment (6-mer frequency, TF over GST control); in assay [4] it was 1.67 fold enrichment (6-mer frequency, TF over GST control); in assay [5] it was 1.66 fold enrichment (6-mer frequency, TF over GST control); in assay [6], 1.43 fold enrichment (6-mer frequency, TF over GST control). Also, the binding signal is 1.6 fold enrichment (6-mer frequency, TF over GST control) in [7]; 1.45 fold enrichment (6-mer frequency, TF over GST control) in assay [8]; 1.21 fold enrichment (6-mer frequency, TF over GST control) in [9]; 1.5 fold enrichment (6-mer frequency, TF over GST control) in [10]; 1.53 fold enrichment (6-mer frequency, TF over GST control) in [11]; 1.56 fold enrichment (6-mer frequency, TF over GST control) in [12]. Also, the binding signal is 1.38 fold enrichment (6-mer frequency, TF over GST control) in assay [13]; 1.39 fold enrichment (6-mer frequency, TF over GST control) in [14]; 1.48 fold enrichment (6-mer frequency, TF over GST control) in assay [15]; 1.45 fold enrichment (6-mer frequency, TF over GST control) in [16]; 1.47 fold enrichment (6-mer frequency, TF over GST control) in assay [17]; 1.63 fold enrichment (6-mer frequency, TF over GST control) in [18].
